Hit rate of the full screen: of about 53,000 sequences, about 3,700 (7%) were called active. The entries come from a sample that favours actives as a whole. Values without a mark were called inactive.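 Rule for the calls: active = gene knockdowns whose robust z-score for IL-1 alpha signal is at least 2 or at most -2, so actives lie on both sides; inactive = the rest.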

This test can be described thus: Components of the Cytosolic LPS Sensing Pathway: Gene Identification via Genome-wide siRNA Screen.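 Note: robust z of the log signal after scaling to non-targeting control siRNA wells of the plate.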 Particulars: RAW264.7 macrophages, IL-1a HTRF, actives lie on both sides, screened at 100 nM (by protocol), cells primed 5 h with Pam3CSK4 first. An outline of the steps:
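RAW264.7; siRNA 100 nM final, RNAiMAX, 48h 37 degrees C; Pam3CSK4 5 h; LipidA + TransIT-TKO 24 h; IL-1a HTRF; CellTiter-Glo viability; robust z vs negative-control median.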
A general note: TR-FRET usually uses a lanthanide donor and a delayed reading to cut background.
Take GGUUAUAUCCAUGUGACACTT against Nkg7: the z-score is -1.15.

GGAGAAAAUUCAAGUCACCTT against Olfr663: the z-score was 0.215.

Take GGGAUACUCCAGACAAGGUTT against Usp17ld: the z-score was 0.142.

As to GGAAUAAAGCUCAUCUACGTT against Slc43a2, the z-score was 2.09 (active).

In the case of GGACCUUUCAUCAACCCAUTT against Olfr676, the z-score was 2.13 (active).

Consider GGAGACUGCUAUAUUGGCUTT against 1700092C17Rik, for which the z-score was -0.147.

As to GGAUCCUCACCAAGAUUACTT against Mrps22, the z-score is 0.391.

GGAUCCAAGGUGAAAAUAUTT against Fam131a: the z-score was -2.25 (active).

For CGACCACACAGGGAUAUACTT against Sectm1a, the z-score was -0.169.

As to GGAGCUUAGAGGAACGAAUTT against Cyp2j9, the z-score is 1.4.

For GGAUUCGUUCAGCUAAGGGTT against Olfr1023, the z-score was 1.29.

For CGUGGAGAUCAUCCACUCATT against Inf2, the z-score is -2.44 (active).

GCAGGUUAUGGUCAUAUUUTT against Zfp646: the z-score was 0.583.

GGUGUAGCUGGAAUUGGCATT against Nlrp4b: the z-score was -0.0207.

With GGAGUUCAGGUAUCCCUGATT against Nomo1, the z-score was -0.109.

GCGGAAGUCGGAUUUUAUCTT against Kif1c: the z-score is 3.01 (active).

Consider CGAAGAUUAAUUUUGCUCATT against Lrrtm2, for which the z-score is 0.316.

Take GGUUGUGAGUCAGUCUAGUTT against Tia1: the z-score is -1.55.

GGGAAGUAGCCAUCACACCTT against Ttbk1: the z-score was 0.768.

Regarding GGAACCCAUCUCUCAAGCATT against Atp5g1, the z-score is 0.563.

For the sequence CCAUUAAAAACCCAGAGGATT against Lyve1, the z-score was 0.0705.

For GGAGAGAAAGAAUUUCAUCTT against Chordc1, the z-score was 0.185.

Turning to CCUACCUUCAUUCGCUUCGTT against Cpz, the z-score was 2.61 (active).

Consider AUCUAUUCGAAUCAGGAAGTT against Epsti1, for which the z-score was -0.102.

As to GGCCUUUUCUUCUUUUUGUTT against Mill1, the z-score is 0.653.

For CCGACUUCGUACAAUGACCTT against Slc1a6, the z-score was 1.45.

Turning to CCACAUCUUUGACGAGUACTT against Rgs16, the z-score was -0.145.

In the case of GGAUAUCAUAUUUUCUCAGTT against Fam71d, the z-score is 0.0644.

In the case of GGACAAGUACGGAAAGCCCTT against Hdgfl2, the z-score is 0.196.

For the sequence GCUCUGUUACUAUUUGAAUTT against Cts6, the z-score was 0.137.

As for GGGCUGGAGUCUGAUACAUTT against Rbm5, the z-score was 3.39 (active).

As to GCGAUCACAGACAUCAUUGTT against Rabgef1, the z-score was -0.423.

On to CGUACAACCUCAAGGUUCUTT against Lag3, for which the z-score is -1.68.

With GGACCUUUCUCAACUACUATT against Edem2, the z-score is -0.706.

Consider CGUGUGUGUUAUGAAUCAATT against Tmem161a, for which the z-score was 0.984.

Consider CAGGAUUCCUUGGACAUACTT against Olfr477, for which the z-score was -0.559.

For CCUGCUGGGAUUUAUUCAATT against Pmvk, the z-score was 2.52 (active).

Consider GCCACUGUUUGAUCUGAAATT against Fhod1, for which the z-score is 0.943.

On to GGCUUACUAACAGUUUUUGTT against Gem, for which the z-score is -0.29.

On to GGGCCAAUGAUGGACUUCCTT against Syp, for which the z-score was 0.33.

Consider GGACAUCGGCUACAACACCTT against Fzd10, for which the z-score was -2.08 (active).

In the case of GGCUAAAAAGAGUAGACUATT against Irs1, the z-score is 1.14.

Regarding “GGACCUAAAGAAUUCAUCGTT against Unc79”, the z-score is 0.109.

On to CCAGGAUUCCGACUGAAUCTT against Oscp1, for which the z-score is -0.367.

For the sequence GGUCAAAAGACUGUACAUATT against Timm8a2, the z-score is 2.07 (active).

Take CCCUUAAGUCUUUUUCCUATT against Celf2: the z-score is -1.09.

In the case of CCAUGAUCGCUAGUGAAGCTT against Mrpl24, the z-score was -0.743.

Regarding GGUUUGAAUGAAUUCAAGGTT against 6030452D12Rik, the z-score was 0.785.

Regarding GGAAGAAGUCAGAUGUGGATT against Radil, the z-score is -0.315.

For “GCUCAGUCUCUUGGGUGGUTT against Cel”, the z-score is 2.27 (active).

For GGAAGUAGAGCUUCAAAUGTT against Cdkl2, the z-score was 2.8 (active).

Consider GGGAAAAAUAUCAGUUAUGTT against Khdrbs1, for which the z-score is 0.465.

In the case of GCACAGCUACCAUUCACAATT against Nxpe2, the z-score is -1.97.

For CGGCCUUCAUCUGCCUUUUTT against Olfr1222, the z-score was 0.475.

As to CCUGCUUAUUUAUGUACGATT against Tob2, the z-score is 1.27.

As for GCAUGUACCCUCUUUGUAGTT against Gjb6, the z-score is -0.954.

With GGAGCCUCUAGGAAACAAATT against Slc28a3, the z-score was 0.309.

GCUCACAUUGAGUGGUUGGTT against Ncbp3: the z-score is 0.542.

In the case of CCCGAGACCAUUAAUGAUUTT against Snx3, the z-score was -0.306.

As to GAUGGUGUCUAGUGAGAGCTT against Oxct2b, the z-score was -2.01 (active).

With “GUCAAGAAUAUUAUGACCCTT against Vamp8”, the z-score is 0.516.

As to GUCAUCUUGUUCCAUCUGATT against Olfr1269, the z-score was -1.12.

Take GCACACCCAAUGCUCUAAGTT against Nprl3: the z-score was 1.25.

For GGUGUUCGAGAAGCUGAAGTT against Haus7, the z-score was -0.371.

Take GCAGUGGUAGAACAUCCAATT against Bhmt2: the z-score is 0.585.

With GGAAGUACAGAAUUUUGAATT against Sft2d2, the z-score is 1.46.

As to GGAUGCAGAGACCUAUUUCTT against Cacng5, the z-score was -0.158.

On to GGGAGAGAGUUGGCUCUGATT against Prg3, for which the z-score was -0.184.

Regarding GGUAGUUGUUCUAUGUUUUTT against Olfr967, the z-score is -1.07.

In the case of GCAGAGGAGUUUUCAAUUUTT against Il17rb, the z-score is 0.997.

In the case of UCUCCUUCAUUCCAUGUAUTT against Olfr441, the z-score is -2.18 (active).

Take GGAACCUAUCCAAGAAGUATT against Ckap2: the z-score is 0.428.

GGAUUAUGGUACCAAGCGCTT against Umps: the z-score is 1.21.

For GGAAGGAAGGAAUAAAACUTT against Fitm2, the z-score was -0.981.

With GGGAUAUCCCAGAACAAGATT against Vps37a, the z-score is 0.336.

With GGAAGAACAGGAAGAAGUGTT against Pank1, the z-score is 1.02.

Turning to CCUAAAGAAGGUCUAUGCCTT against Tmbim6, the z-score was -0.0538.

For GCAACACGUACGAGCUCAATT against Pou2af1, the z-score was -0.926.

Regarding GCUUUCAGUGAGGUACAAGTT against Gm4425, the z-score is -1.25.

In the case of GGAAAACACGAGUUUCCCUTT against Arrdc4, the z-score was 1.56.

Take GGACCUUUUAUCUGAAAUGTT against Papln: the z-score was 1.54.

Turning to GGCUCUUCCAACAGUUCUUTT against Grk1, the z-score was 2.07 (active).

Take GGCAAACUCGGGUAUACACTT against Mybpc1: the z-score is 0.394.

As for GGAAGAGAAACGACAAAAUTT against Olfr293, the z-score was 1.46.

In the case of GCUGAGACCCAGAUGCAAUTT against Mal, the z-score is 0.858.

GGAUUAAAUCCGAAAAGCUTT against Tmem51: the z-score is -2.36 (active).

With GGUGACUGGUUUGUUGCUUTT against Pstk, the z-score is -1.39.

Turning to GGCUCAGAAACAACAGGCUTT against Sh2d3c, the z-score was -1.19.

In the case of GGUUUGAGAAAUUGGACAUTT against Pou6f1, the z-score was 3.72 (active).

In the case of GCGGCAAGAUUAAUAAGUCTT against Mpzl1, the z-score is 0.798.

In the case of CCUGCCAUAGUUAGUUUUUTT against Khdc1a, the z-score was 7.91 (active).

GGCUGCCAAGAAAAUCUAUTT against Rab14: the z-score was 0.363.

For the sequence GCAACAUGUAGGCAACAUCTT against Tmx2, the z-score was -0.179.

Turning to GAUCUGGCUGCUUCUUACCTT against Porcn, the z-score is -0.623.

Take GGACAAGAUAGGAGGAGACTT against Abhd16a: the z-score is -0.776.

Take GGAAACUUUCUAAAUGCUGTT against Pja1: the z-score was -0.0964.

In the case of GGAAUGCUAUCAGAGAAGATT against Zmym5, the z-score is -0.0365.

Consider GGCAUUUUUCUUAGUGAUCTT against Olfr1277, for which the z-score was -2.04 (active).

On to CCUAGAUGACACUUGGGUGTT against Nup35, for which the z-score was -1.4.

Regarding GCCUUCAUGGGAUUUGUCUTT against Opn1sw, the z-score was -0.498.

Regarding GCGAUCAAAAAAGUUGCCUTT against Arhgap44, the z-score was -0.387.

With GGCUGUGUUGUCGAUUUCCTT against Nkain3, the z-score is 0.351.

Turning to GCUUUGACUGGAAUGACGGTT against Pex7, the z-score was -2.2 (active).

Turning to GCUGCAUUACAAGCCCAACTT against Zfp414, the z-score was -0.218.

Take GGAACUUCACUUUUAACACTT against Il33: the z-score was -0.534.

As for GGUUGUAAUAGCCUUAGCCTT against Rassf8, the z-score was -2.87 (active).

As to GGAACAGGUGAUCCGCUACTT against Lzts2, the z-score is 1.26.

With GGAGGAACAGAAGAAACUCTT against Tma7, the z-score is -0.0481.

The values above are taken from PubChem BioAssay AID1508600 (Functional Genomics Laboratory (NCATS/FGL), 2020).
